According to PubChem BioAssay (NCI):
About 79,000 compounds went through this panel and 15% of them were active in at least one assay; those are over-represented in the sample as a whole. Active and inactive are the calls of the source. No stated cut-off is given here; in the data, active means growth inhibition above about 70%; inactive means the rest.

Assay: NCI Yeast Anticancer Drug Screen. Data for the mec2-1 strain (AID 157)
Details: S. cerevisiae mec2-1 strain, at 50.0 µM (retest, dose inferred, filed as 5.0), stronger effect = higher value
Procedure, shortened: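 Yeast mec2-1 mutant treated with compound. Readout: growth inhibition vs vehicle controls.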

| Structure (SMILES) | growth inhibition |
| --- | --- |
| Cc1cc(O)c(C(=O)/C=C/c2cccnc2)c(=O)[nH]1 | 76% (active) |
| Oc1ccccc1C(=NNc1ccccc1)c1ccccc1O | 98% (active) |
| Cn1c(=S)c2[nH]c(SCCN3CCCCC3)nc2n(C)c1=O | 46% (inactive) |
| Cc1cc(=O)n(-c2cc3cccccc-3n2)[nH]1 | 97% (active) |
| CC(=O)OCC1OC(n2c(O)c(N=NC(N)=S)c3ccc([N+](=O)[O-])cc32)C(OC(C)=O)C1OC(C)=O (stereo not drawn) | 47% (inactive) |
| COC(=O)NNc1c([N+](=O)[O-])cnn(-c2ccccc2)c1=O | 10% (inactive) |
| CC(=O)N(C1=C(Cl)C(=O)c2ccccc2C1=O)c1ccc(F)cc1 | 98% (active) |
| COC(=O)CC1c2cc(OC)c3cccc(OC)c3c2CCC1(C)C(=O)OC (stereo not drawn) | 90% (active) |
| CC[n+]1c(/C=C/c2ccc(N(C)C)cc2)ccc2ccccc21 | 99% (active) |
| COc1ccc(SC2=C(N(C)C)C(=O)c3ccccc3C2=O)cc1 | 79% (active) |
| C1=C(c2ccccc2)C(=Nc2ccccc2)SC1=Nc1ccccc1 | 100% (active) |
| Cc1c(O)c(Br)c(Br)c(Br)c1Br | 97% (active) |
| CC1(C)OC(C(COC(=O)c2ccc([N+](=O)[O-])cc2)OS(=O)(=O)c2ccc([N+](=O)[O-])cc2)C(C(SCc2ccccc2)SCc2ccccc2)O1 (stereo not drawn) | 99% (active) |
| Cc1cccc(Cc2ccc(Cl)cc2)c1O | 100% (active) |
| C=C(CN(C)C)C(=O)c1ccccc1[N+](=O)[O-] | 96% (active) |
| CCCCN(CCCC)CC(O)c1cc(-c2ccc(Cl)cc2)nc2c(C)cccc12 (stereo not drawn) | 95% (active) |
| O=C(Nc1ccc(Cl)cc1)NS(=O)(=O)c1c(-c2ccccc2)oc2ccccc2c1=O | 98% (active) |
| Cc1cc(CN(Cc2ccccc2)Cc2nc3ccccc3[nH]2)c(O)c(CN(Cc2nc3ccccc3[nH]2)Cc2nc3ccccc3[nH]2)c1 | 24% (inactive) |
| COC1=CC2=CCC3C(CCC4(C)C(C(C)=O)CCC34)C2(C)CC1 (stereo not drawn) | 4% (inactive) |
| OC(C1CCCCN1)C1CC(c2ccccc2)Nc2c(Cl)cc(Cl)cc21 (stereo not drawn) | 99% (active) |

| Structure (SMILES) | growth inhibition |
| --- | --- |
| CN(C)C1=C(Cl)C(=O)c2ccccc2C1=O | 87% (active) |
| CCCCCNC(=O)C1C(=O)N(CCCCC)C(=O)/C1=N\N (stereo not drawn) | 2% (inactive) |
| O=C(Nc1ccc(Cl)cc1)OCCOCCOC(=O)Nc1ccc(Cl)cc1 | 97% (active) |
| CCCC(CC)c1c(O)c(O)c(C(CC)CCC)c(C(CC)CCC)c1C(CC)CCC (stereo not drawn) | 52% (inactive) |
| Cc1ccc(NC(=S)SCc2ccc3c(c2)OCO3)cc1Cl | 99% (active) |
| CN(C)CCCNc1ccc(O)c2c1C(=O)c1ccccc1C2=O | 99% (active) |
| CC1=C(C(=O)Nc2ccc(Cl)c(Cl)c2)C(c2ccco2)C(C(=O)Nc2ccc(Cl)c(Cl)c2)=C(C)N1 | 22% (inactive) |
| Cc1ccccc1NC(=O)CSC(N)=O | 34% (inactive) |
| Cc1[nH]c2ccccc2c1C(C)CC(O)c1ccccc1 (stereo not drawn) | 73% (active) |
| Cn1c(=O)ccc2cc(C(=O)c3ccccc3)ccc21 | 7% (inactive) |
| c1ccc2c(c1)N=c1ccccc1=P21c2ccccc2Nc2ccccc21 | 99% (active) |
| Nc1[nH]cnc(=S)c1NC=O | -5% (inactive) |
| COC(=O)CCC(=O)c1ccc2c(c1)CC1(Cc3ccccc3C1)C2 | 21% (inactive) |
| CCC[CH2][Sn]([CH2]CCC)([O]C(=O)c1cc(F)cc(F)c1)[O][Sn]([CH2]CCC)([CH2]CCC)[O]C(=O)c1cc(F)cc(F)c1 | 97% (active) |
| CCOC(=O)CSC(=S)Nc1ccc(Cl)cc1 | 91% (active) |
| CC1(C)CC(=O)C(C(c2ccc3c(c2)OCO3)N2CCOCC2)C(=O)C1 (stereo not drawn) | -13% (inactive) |
| COC(=O)c1c(C)cccc1C(=O)c1c(C)cc(C)cc1C | 68% (inactive) |
| C=C1C(=O)OC2CC3(C)CC(O)C(O)C(=C)C3CC12 (stereo not drawn) | 6% (inactive) |
| CCOC(=O)C1=C(N)N(S(=O)(=O)c2ccc(C)cc2)CCC(C(=O)OC)=C1 | 0% (inactive) |

Same assay, conditions: S. cerevisiae mec2-1 strain, at 50.0 µM, stronger effect = higher value

| Structure (SMILES) | growth inhibition |
| --- | --- |
| Cc1cc(O)c(C(=O)/C=C/c2cccnc2)c(=O)[nH]1 | 33.7% (inactive) |
| Oc1ccccc1C(=NNc1ccccc1)c1ccccc1O | 94.8% (active) |
| Cn1c(=S)c2[nH]c(SCCN3CCCCC3)nc2n(C)c1=O | 99.3% (active) |
| Cc1cc(=O)n(-c2cc3cccccc-3n2)[nH]1 | 71.6% (active) |
| CC(=O)OCC1OC(n2c(O)c(N=NC(N)=S)c3ccc([N+](=O)[O-])cc32)C(OC(C)=O)C1OC(C)=O (stereo not drawn) | 34.6% (inactive) |
| COC(=O)NNc1c([N+](=O)[O-])cnn(-c2ccccc2)c1=O | 0.55% (inactive) |
| CC(=O)N(C1=C(Cl)C(=O)c2ccccc2C1=O)c1ccc(F)cc1 | 99.3% (active) |
| COC(=O)CC1c2cc(OC)c3cccc(OC)c3c2CCC1(C)C(=O)OC (stereo not drawn) | 18.4% (inactive) |
| CC[n+]1c(/C=C/c2ccc(N(C)C)cc2)ccc2ccccc21 | 99.2% (active) |
| COc1ccc(SC2=C(N(C)C)C(=O)c3ccccc3C2=O)cc1 | 19.8% (inactive) |
| C1=C(c2ccccc2)C(=Nc2ccccc2)SC1=Nc1ccccc1 | 99.5% (active) |
| Cc1c(O)c(Br)c(Br)c(Br)c1Br | 87.1% (active) |
| CC1(C)OC(C(COC(=O)c2ccc([N+](=O)[O-])cc2)OS(=O)(=O)c2ccc([N+](=O)[O-])cc2)C(C(SCc2ccccc2)SCc2ccccc2)O1 (stereo not drawn) | 33.5% (inactive) |
| Cc1cccc(Cc2ccc(Cl)cc2)c1O | 99.5% (active) |
| C=C(CN(C)C)C(=O)c1ccccc1[N+](=O)[O-] | 51.4% (inactive) |
| CCCCN(CCCC)CC(O)c1cc(-c2ccc(Cl)cc2)nc2c(C)cccc12 (stereo not drawn) | 97.3% (active) |
| O=C(Nc1ccc(Cl)cc1)NS(=O)(=O)c1c(-c2ccccc2)oc2ccccc2c1=O | 96.3% (active) |
| Cc1cc(CN(Cc2ccccc2)Cc2nc3ccccc3[nH]2)c(O)c(CN(Cc2nc3ccccc3[nH]2)Cc2nc3ccccc3[nH]2)c1 | 72.5% (active) |
| COC1=CC2=CCC3C(CCC4(C)C(C(C)=O)CCC34)C2(C)CC1 (stereo not drawn) | 13% (inactive) |
| OC(C1CCCCN1)C1CC(c2ccccc2)Nc2c(Cl)cc(Cl)cc21 (stereo not drawn) | 99.5% (active) |

| Structure (SMILES) | growth inhibition |
| --- | --- |
| CN(C)C1=C(Cl)C(=O)c2ccccc2C1=O | 45.6% (inactive) |
| CCCCCNC(=O)C1C(=O)N(CCCCC)C(=O)/C1=N\N (stereo not drawn) | 29.8% (inactive) |
| O=C(Nc1ccc(Cl)cc1)OCCOCCOC(=O)Nc1ccc(Cl)cc1 | 97% (active) |
| CCCC(CC)c1c(O)c(O)c(C(CC)CCC)c(C(CC)CCC)c1C(CC)CCC (stereo not drawn) | 97.3% (active) |
| Cc1ccc(NC(=S)SCc2ccc3c(c2)OCO3)cc1Cl | 99.5% (active) |
| CN(C)CCCNc1ccc(O)c2c1C(=O)c1ccccc1C2=O | 87.8% (active) |
| CC1=C(C(=O)Nc2ccc(Cl)c(Cl)c2)C(c2ccco2)C(C(=O)Nc2ccc(Cl)c(Cl)c2)=C(C)N1 | 87.7% (active) |
| Cc1ccccc1NC(=O)CSC(N)=O | 60.4% (inactive) |
| Cc1[nH]c2ccccc2c1C(C)CC(O)c1ccccc1 (stereo not drawn) | 85.5% (active) |
| Cn1c(=O)ccc2cc(C(=O)c3ccccc3)ccc21 | 6.95% (inactive) |
| c1ccc2c(c1)N=c1ccccc1=P21c2ccccc2Nc2ccccc21 | 90.9% (active) |
| Nc1[nH]cnc(=S)c1NC=O | 2.8% (inactive) |
| COC(=O)CCC(=O)c1ccc2c(c1)CC1(Cc3ccccc3C1)C2 | 3.85% (inactive) |
| CCC[CH2][Sn]([CH2]CCC)([O]C(=O)c1cc(F)cc(F)c1)[O][Sn]([CH2]CCC)([CH2]CCC)[O]C(=O)c1cc(F)cc(F)c1 | 88.7% (active) |
| CCOC(=O)CSC(=S)Nc1ccc(Cl)cc1 | 21.1% (inactive) |
| CC1(C)CC(=O)C(C(c2ccc3c(c2)OCO3)N2CCOCC2)C(=O)C1 (stereo not drawn) | 99.5% (active) |
| COC(=O)c1c(C)cccc1C(=O)c1c(C)cc(C)cc1C | 82.2% (active) |
| C=C1C(=O)OC2CC3(C)CC(O)C(O)C(=C)C3CC12 (stereo not drawn) | 94.7% (active) |
| CCOC(=O)C1=C(N)N(S(=O)(=O)c2ccc(C)cc2)CCC(C(=O)OC)=C1 | 31.9% (inactive) |
